# Of roughly 6,500 targets only a part is listed; those with a hit were picked by preference. About 2% of all pairs of compound and target were hits. Values without a mark were called inactive.
# Compound: COC(=O)C#Cc1ccccc1 [methyl 3-phenylpropiolate]
# Test: log2 ratio of iodoacetamide-alkyne labeling of the cysteine site, DMSO over compound (competition); higher = stronger covalent engagement of the cysteine by the compound, active = 1 or more
# Conditions: 500 µM; treatment time 1 h; system: HEK293T cell lysate
# How it was run: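 HEK293T lysate (2 mg/mL) was incubated with electrophile (500 µM) or vehicle for 1 h at ambient temperature and then with iodoacetamide alkyne for 1 h. Labelled proteins were clicked to sCIP-TMT reagents, pooled, digested, enriched on streptavidin and measured by Orbitrap Eclipse LC-MS/MS with FAIMS, with FragPipe quantification. The per-cysteine log2 competition ratio is mean control-channel reporter intensity over mean compound-channel reporter intensity. Across three replicates with duplicate channels, cysteines quantified in only one replicate were excluded.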
# Sequence of UniProt Q9NUU7 (Q9NUU7 whole entry): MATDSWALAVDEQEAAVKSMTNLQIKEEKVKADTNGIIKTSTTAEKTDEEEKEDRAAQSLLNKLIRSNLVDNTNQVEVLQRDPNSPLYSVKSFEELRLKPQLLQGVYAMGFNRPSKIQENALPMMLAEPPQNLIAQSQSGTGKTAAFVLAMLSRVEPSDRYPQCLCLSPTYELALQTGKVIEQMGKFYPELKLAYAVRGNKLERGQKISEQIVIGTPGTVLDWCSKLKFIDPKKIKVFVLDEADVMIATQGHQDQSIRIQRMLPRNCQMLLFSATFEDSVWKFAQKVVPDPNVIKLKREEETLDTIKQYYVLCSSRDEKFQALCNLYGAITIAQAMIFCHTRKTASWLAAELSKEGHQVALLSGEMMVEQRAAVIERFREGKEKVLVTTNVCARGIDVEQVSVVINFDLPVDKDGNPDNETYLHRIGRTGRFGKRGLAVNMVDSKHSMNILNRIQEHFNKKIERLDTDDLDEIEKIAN
# Sequence of UniProt Q9NXV2 (Q9NXV2 whole entry, looked up): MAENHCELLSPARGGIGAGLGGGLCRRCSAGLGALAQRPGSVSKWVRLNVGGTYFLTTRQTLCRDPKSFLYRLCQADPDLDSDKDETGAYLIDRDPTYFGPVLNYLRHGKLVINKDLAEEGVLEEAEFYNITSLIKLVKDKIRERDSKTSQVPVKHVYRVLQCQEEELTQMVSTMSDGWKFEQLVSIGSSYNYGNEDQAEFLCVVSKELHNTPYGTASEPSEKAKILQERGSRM
# Sequence of UniProt Q9UGP8 (Q9UGP8 whole entry, looked up): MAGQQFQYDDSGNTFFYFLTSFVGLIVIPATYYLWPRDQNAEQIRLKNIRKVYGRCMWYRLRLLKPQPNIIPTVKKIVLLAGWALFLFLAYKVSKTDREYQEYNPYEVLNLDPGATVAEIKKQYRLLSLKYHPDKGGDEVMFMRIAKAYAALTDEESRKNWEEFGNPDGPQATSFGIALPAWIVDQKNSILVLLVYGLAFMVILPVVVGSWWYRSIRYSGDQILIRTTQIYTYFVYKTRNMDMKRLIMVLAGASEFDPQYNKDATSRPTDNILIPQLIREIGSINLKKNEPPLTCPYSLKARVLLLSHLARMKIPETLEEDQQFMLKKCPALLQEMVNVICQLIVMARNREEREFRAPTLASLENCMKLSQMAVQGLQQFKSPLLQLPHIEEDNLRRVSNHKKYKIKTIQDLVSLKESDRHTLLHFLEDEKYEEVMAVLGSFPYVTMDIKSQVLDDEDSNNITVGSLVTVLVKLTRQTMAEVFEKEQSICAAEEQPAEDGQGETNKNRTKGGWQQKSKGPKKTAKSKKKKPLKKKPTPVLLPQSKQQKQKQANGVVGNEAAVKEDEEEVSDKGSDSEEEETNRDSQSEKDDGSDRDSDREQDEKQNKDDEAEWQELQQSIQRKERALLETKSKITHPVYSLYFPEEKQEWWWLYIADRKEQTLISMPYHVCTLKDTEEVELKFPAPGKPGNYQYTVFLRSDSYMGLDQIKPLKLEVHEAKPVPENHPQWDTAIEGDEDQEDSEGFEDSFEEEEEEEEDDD
# Sequence of UniProt Q9UHR5 (Q9UHR5 whole entry, looked up): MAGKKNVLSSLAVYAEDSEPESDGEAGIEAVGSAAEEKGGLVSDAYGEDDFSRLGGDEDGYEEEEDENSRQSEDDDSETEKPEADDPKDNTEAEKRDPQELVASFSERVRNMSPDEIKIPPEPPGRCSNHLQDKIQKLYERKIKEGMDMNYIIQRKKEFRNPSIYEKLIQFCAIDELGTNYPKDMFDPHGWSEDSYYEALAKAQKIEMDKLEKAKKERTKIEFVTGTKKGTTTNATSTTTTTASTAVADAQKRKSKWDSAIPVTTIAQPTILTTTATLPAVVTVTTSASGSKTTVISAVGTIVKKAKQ
# Sequence of UniProt Q9Y2H0 (Q9Y2H0 whole entry, looked up): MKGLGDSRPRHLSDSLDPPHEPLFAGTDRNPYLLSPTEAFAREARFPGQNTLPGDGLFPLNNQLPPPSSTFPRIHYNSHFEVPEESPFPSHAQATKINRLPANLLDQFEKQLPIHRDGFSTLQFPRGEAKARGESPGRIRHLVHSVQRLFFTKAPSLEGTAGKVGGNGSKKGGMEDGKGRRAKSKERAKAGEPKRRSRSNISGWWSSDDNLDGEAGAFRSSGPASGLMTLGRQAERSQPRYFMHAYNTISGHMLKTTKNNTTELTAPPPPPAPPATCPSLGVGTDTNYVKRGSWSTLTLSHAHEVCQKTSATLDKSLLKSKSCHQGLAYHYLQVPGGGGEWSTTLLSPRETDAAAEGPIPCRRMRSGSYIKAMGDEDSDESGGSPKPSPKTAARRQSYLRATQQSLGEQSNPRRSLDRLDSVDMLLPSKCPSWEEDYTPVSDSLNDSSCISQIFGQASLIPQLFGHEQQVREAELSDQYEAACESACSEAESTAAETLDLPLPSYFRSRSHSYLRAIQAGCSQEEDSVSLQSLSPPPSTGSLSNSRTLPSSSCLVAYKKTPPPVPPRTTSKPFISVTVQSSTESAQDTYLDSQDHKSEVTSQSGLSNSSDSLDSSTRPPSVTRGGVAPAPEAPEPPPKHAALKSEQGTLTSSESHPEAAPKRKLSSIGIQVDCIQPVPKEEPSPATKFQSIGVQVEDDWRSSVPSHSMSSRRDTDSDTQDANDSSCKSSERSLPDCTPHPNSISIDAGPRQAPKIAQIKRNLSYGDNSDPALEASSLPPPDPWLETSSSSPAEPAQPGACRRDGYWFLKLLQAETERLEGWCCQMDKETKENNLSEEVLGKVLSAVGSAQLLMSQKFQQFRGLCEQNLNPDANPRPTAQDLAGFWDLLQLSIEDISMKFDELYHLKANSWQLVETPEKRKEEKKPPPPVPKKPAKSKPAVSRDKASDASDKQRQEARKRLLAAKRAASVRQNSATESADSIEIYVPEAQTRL
# Sequence of UniProt Q9UBC2 (Q9UBC2 whole entry): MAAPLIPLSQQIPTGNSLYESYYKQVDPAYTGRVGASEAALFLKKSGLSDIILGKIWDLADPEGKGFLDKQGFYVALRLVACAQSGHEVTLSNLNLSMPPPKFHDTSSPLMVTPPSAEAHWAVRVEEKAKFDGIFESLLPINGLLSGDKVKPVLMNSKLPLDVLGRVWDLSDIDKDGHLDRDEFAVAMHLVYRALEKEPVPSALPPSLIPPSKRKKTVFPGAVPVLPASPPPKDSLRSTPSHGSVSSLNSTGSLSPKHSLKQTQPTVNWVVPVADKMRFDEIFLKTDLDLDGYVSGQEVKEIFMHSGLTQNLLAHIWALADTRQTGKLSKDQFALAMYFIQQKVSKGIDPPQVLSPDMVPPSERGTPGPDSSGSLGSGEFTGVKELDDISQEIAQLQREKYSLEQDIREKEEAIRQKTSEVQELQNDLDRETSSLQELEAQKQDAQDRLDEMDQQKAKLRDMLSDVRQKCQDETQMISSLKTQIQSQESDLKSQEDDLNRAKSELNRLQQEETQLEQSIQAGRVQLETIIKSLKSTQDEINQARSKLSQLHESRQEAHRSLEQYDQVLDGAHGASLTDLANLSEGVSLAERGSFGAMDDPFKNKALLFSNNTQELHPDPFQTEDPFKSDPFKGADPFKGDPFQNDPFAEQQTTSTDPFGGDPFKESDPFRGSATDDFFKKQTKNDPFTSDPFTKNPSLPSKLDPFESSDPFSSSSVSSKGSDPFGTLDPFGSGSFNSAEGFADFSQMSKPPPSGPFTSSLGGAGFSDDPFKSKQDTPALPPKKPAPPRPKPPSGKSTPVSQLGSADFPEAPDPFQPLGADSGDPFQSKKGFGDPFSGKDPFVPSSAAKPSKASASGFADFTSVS
# Sequence of UniProt Q9NXC5 (Q9NXC5 whole entry): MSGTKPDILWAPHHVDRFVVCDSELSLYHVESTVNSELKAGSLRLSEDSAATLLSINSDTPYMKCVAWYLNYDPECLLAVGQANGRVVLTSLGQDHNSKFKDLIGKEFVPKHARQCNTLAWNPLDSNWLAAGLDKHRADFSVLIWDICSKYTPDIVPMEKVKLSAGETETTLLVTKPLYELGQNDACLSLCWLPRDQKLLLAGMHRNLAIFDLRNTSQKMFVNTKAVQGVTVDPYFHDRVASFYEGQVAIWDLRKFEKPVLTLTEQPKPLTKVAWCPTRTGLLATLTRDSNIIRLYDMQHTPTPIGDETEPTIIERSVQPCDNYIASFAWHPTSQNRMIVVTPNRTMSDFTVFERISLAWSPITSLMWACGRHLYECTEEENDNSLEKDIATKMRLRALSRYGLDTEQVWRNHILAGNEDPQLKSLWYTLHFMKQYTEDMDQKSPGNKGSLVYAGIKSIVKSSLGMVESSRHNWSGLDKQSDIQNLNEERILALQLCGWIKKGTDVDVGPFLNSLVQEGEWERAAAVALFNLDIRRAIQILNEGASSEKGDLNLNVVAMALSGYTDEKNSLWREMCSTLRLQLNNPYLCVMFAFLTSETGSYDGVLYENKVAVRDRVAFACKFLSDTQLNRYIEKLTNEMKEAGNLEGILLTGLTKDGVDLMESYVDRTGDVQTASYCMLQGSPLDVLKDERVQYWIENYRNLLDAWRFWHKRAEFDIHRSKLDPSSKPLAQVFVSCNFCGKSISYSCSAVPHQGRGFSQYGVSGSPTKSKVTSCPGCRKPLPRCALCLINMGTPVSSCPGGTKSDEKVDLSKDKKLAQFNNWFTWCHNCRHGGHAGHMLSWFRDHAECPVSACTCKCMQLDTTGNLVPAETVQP
# Sequence of UniProt Q9BYI3 (Q9BYI3 whole entry): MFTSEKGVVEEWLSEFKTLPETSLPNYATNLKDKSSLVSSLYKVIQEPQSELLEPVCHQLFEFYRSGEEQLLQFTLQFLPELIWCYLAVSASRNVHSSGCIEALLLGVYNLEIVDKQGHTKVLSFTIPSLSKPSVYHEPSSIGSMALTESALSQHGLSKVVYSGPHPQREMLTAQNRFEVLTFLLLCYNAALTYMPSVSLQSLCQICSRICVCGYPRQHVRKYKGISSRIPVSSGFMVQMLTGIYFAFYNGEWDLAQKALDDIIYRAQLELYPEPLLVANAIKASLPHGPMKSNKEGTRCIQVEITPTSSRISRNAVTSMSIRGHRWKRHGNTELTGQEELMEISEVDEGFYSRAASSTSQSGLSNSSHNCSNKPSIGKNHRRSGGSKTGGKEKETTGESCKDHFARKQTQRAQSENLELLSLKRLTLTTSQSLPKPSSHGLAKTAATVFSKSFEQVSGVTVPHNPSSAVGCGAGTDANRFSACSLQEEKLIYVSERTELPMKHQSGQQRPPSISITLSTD
row,Target,log2 ratio of iodoacetamide-alkyne labeling
1,DDX19A C224 (UniProt Q9NUU7),0.0835
2,FAM126A C300 (UniProt Q9BYI3),0.174
3,UniProt Q9Y5J5_C87,0.486
4,DLGAP4 C726 (UniProt Q9Y2H0),0.74
5,SEC63 C366 (UniProt Q9UGP8),-0.163
6,SAP30BP C127 (UniProt Q9UHR5),1.3 (active)
7,KCTD5 C6 (UniProt Q9NXV2),0.701
8,UniProt Q9Y3B4_C83,0.2
9,EPS15L1 C470 (UniProt Q9UBC2),0.13
10,XPO4 C1149 (UniProt Q9C0E2),0.048
11,UniProt Q9NSY1_C912,0.827
12,ASF1B C172 (UniProt Q9NVP2),1.22 (active)
13,GPN3 C219 (UniProt Q9UHW5),0.0998
14,GPHN C293 (UniProt Q9NQX3),1.12 (active)
15,MIOS C321 (UniProt Q9NXC5),0.126
16,STRAP C305 (UniProt Q9Y3F4),0.0837
17,CACYBP C173 (UniProt Q9HB71),0.182

# — the supplement of paper PMC11006884
